Test results taken from PubChem BioAssay (Tox21).
Where “and” joins values, the source holds several entries; their conditions need not be identical. Equal entries are not always repeated. Inconclusive results are not listed. Some structures have more than one record in an assay (separate samples or runs), and their calls can disagree. Calls of active or inactive are those of the source. Calls follow the shape of the dose curve; as a rule, active = well fitted curve in the direction sought with a large enough effect in the repeat runs; inconclusive = weak or mixed curves; inactive = no such curve, though single readings can be large; an effect the other way counts as inactive or inconclusive.

Columns and labels:
[1] = A CellTox Green Cytotoxicity Assay to monitor cytotoxicity in HEK293 cells - 40 hour (AID 1224871); also: nearly all actives have a fitted effect of over 45% in size; also: potency is read from the fitted curve at half-maximal effect
Method in brief: (§1)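 Fluorescence from a DNA-binding dye excluded by viable cells was measured repeatedly in the same HEK293 wells (600 cells/well) during continuous compound exposure at 37 C. Each assay gives one read point: 0, 8, 16, 24, 32 or 40 h.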

[2] = qHTS RealTime-Glo MT Cell Viability Assay in HEK293 cells - 16 hour (AID 1224872); also: nearly all actives have a fitted effect of over 50% in size; also: potency is read from the fitted curve at half-maximal effect
Method in brief: (§2)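 HEK293 cells seeded with NanoLuc/prosubstrate reagent, rested 5 h at 37 C, then dosed and kept at 37 C up to 40 h. Nonlytic real-time luminescence from viable cells read at 0, 8, 16, 24, 32 and 40 h.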

[3] = qHTS RealTime-Glo MT Cell Viability Assay in HepG2 cells - 8 hour (AID 1224873); also: nearly all actives have a fitted effect of over 55% in size
Method in brief: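 HepG2 cells mixed with RealTime-Glo MT reagents (NanoLuc plus cell-permeant prosubstrate) were seeded at 600 cells/well, incubated 5 h at 37 C/5% CO2, then pinned with compounds in DMSO; nonlytic luminescence tracked viability during 40 h treatment.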

[4] = qHTS RealTime-Glo MT Cell Viability Assay in HEK293 cells - 40 hour (AID 1224874); details: RealTime-Glo luminescence; max response: stronger effect = lower value; also: nearly all actives have a fitted effect of over 50% in size; also: potency is read from the fitted curve at half-maximal effect
Method in brief: (§3)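 Luminescence, which tracks viable cell number through reduction of the prosubstrate to a NanoLuc substrate, was read over continuous 37 C culture. Cells (600/well) were premixed with reagent and rested 5 h before 23 nL of compound in DMSO was pinned.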

[5] = A CellTox Green Cytotoxicity Assay to monitor cytotoxicity in HEK293 cells - 24 hour (AID 1224875); also: series mostly up to about 77 µM; nearly all actives have a fitted effect of over 45% in size
Method in brief: as §1

[6] = A CellTox Green Cytotoxicity Assay to monitor cytotoxicity in HepG2 cells - 16 hour (AID 1224876); also: nearly all actives have a fitted effect of over 45% in size; also: potency is read from the fitted curve at half-maximal effect
Method in brief: (§4)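 Real-time cytotoxicity: fluorescence of a cell-impermeant cyanine dye binding DNA of dead HepG2 cells, measured repeatedly (0–40 h) during compound exposure at 37 C. Cells seeded 600/well with reagent, dosed after 5 h.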

[7] = qHTS RealTime-Glo MT Cell Viability Assay in HepG2 cells - 32 hour (AID 1224877); also: nearly all actives have a fitted effect of over 55% in size
Method in brief: (§5)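 HepG2 cells (600/well) were dispensed with RealTime-Glo reagents, incubated 5 h at 37 °C, then treated with compounds in DMSO for up to 40 h. Nonlytic NanoLuc luminescence reflecting viable cells was read at each stated time point.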

[8] = A CellTox Green Cytotoxicity Assay to monitor cytotoxicity in HepG2 cells - 24 hour (AID 1224878); also: nearly all actives have a fitted effect of over 45% in size
Method in brief: as §4

[9] = A CellTox Green Cytotoxicity Assay to monitor cytotoxicity in HepG2 cells - 40 hour (AID 1224879); also: nearly all actives have a fitted effect of over 40% in size; also: potency is read from the fitted curve at half-maximal effect
Method in brief: as §4

[10] = qHTS RealTime-Glo MT Cell Viability Assay in HEK293 cells - 0 hour (AID 1224880); also: nearly all actives have a fitted effect of over 45% in size; also: potency is read from the fitted curve at half-maximal effect
Method in brief: as §3

[11] = A CellTox Green Cytotoxicity Assay to monitor cytotoxicity in HepG2 cells - 0 hour (AID 1224882); also: nearly all actives have a fitted effect of over 35% in size; also: potency is read from the fitted curve at half-maximal effect
Method in brief: as §4

[12] = A CellTox Green Cytotoxicity Assay to monitor cytotoxicity in HepG2 cells - 32 hour (AID 1224883); also: nearly all actives have a fitted effect of over 50% in size; also: potency is read from the fitted curve at half-maximal effect
Method in brief: as §4

[13] = A CellTox Green Cytotoxicity Assay to monitor cytotoxicity in HEK293 cells - 8 hour (AID 1224884); also: nearly all actives have a fitted effect of over 35% in size
Method in brief: as §1

[14] = qHTS RealTime-Glo MT Cell Viability Assay in HepG2 cells - 16 hour (AID 1224885); also: nearly all actives have a fitted effect of over 50% in size
Method in brief: as §5

[15] = qHTS RealTime-Glo MT Cell Viability Assay in HEK293 cells - 24 hour (AID 1224886); also: nearly all actives have a fitted effect of over 50% in size; also: potency is read from the fitted curve at half-maximal effect
Method in brief: as §2

[16] = qHTS RealTime-Glo MT Cell Viability Assay in HEK293 cells - 8 hour (AID 1224887)
Method in brief: as §3

[17] = A CellTox Green Cytotoxicity Assay to monitor cytotoxicity in HEK293 cells - 16 hour (AID 1224888); also: nearly all actives have a fitted effect of over 35% in size
Method in brief: as §1

[18] = A CellTox Green Cytotoxicity Assay to monitor cytotoxicity in HepG2 cells - 8 hour (AID 1224890); also: nearly all actives have a fitted effect of over 45% in size; also: potency is read from the fitted curve at half-maximal effect
Method in brief: as §4

[19] = qHTS RealTime-Glo MT Cell Viability Assay in HepG2 cells - 0 hour (AID 1224889); also: nearly all actives have a fitted effect of over 50% in size
Method in brief: as §5

[20] = A CellTox Green Cytotoxicity Assay to monitor cytotoxicity in HEK293 cells - 32 hour (AID 1224881); also: nearly all actives have a fitted effect of over 40% in size
Method in brief: as §1
% is scaled to controls: 0 for no effect and ±100 for the full control effect.

CC(C)C(=O)c1c(C(C)C)nn2ccccc12
inactive: Potency [1] | Potency [2] | Potency [3] | max response [4] -0.81% | Potency [5] | Potency [6] | Potency [7] | Potency [8] | Potency [9] | Potency [10] | Potency [11] | Potency [12] | Potency [13] | Potency [14] | Potency [15] | Potency [16] | Potency [17] | Potency [18]

O=C(O)CP(=O)(O)O
inactive: Potency [1] | Potency [2] | Potency [3] | max response [4] -6.08% | Potency [5] | Potency [6] | Potency [7] | Potency [8] | Potency [9] | Potency [10] | Potency [11] | Potency [12] | Potency [13] | Potency [15] | Potency [16] | Potency [17] | Potency [19] | Potency [18]

NC(N)=NC(=O)Cc1c(Cl)cccc1Cl
inactive: Potency [1] | Potency [2] | Potency [3] | max response [4] -13.5% | Potency [5] | Potency [6] | Potency [7] | Potency [8] | Potency [9] | Potency [10] | Potency [11] | Potency [12] | Potency [13] | Potency [14] | Potency [15] | Potency [16] | Potency [17] | Potency [19] | Potency [18]

CC(=O)O[C@]1(C(C)=O)CC[C@H]2[C@@H]3C[C@H](C)C4=CC(=O)CC[C@]4(C)[C@H]3CC[C@@]21C
active: Potency [2] 17.4 µM | Potency [4] 19.5 µM and 9.52 µM | Potency [10] 691 nM and 756 nM | Potency [15] 15.5 µM
inactive: Potency [3] | Potency [5] | Potency [6] | Potency [7] | Potency [8] | Potency [9] | Potency [12] | Potency [13] | Potency [16] | Potency [17] | Potency [18]
inactive and 37.9 nM (active): Potency [11]
48.9 µM (active) and inactive: Potency [1]

CCCCC/C=C/CC1CC(=O)OC1=O (centres undefined)
inactive: Potency [1] | Potency [2] | Potency [3] | max response [4] 1.06% | Potency [5] | Potency [6] | Potency [7] | Potency [9] | Potency [10] | Potency [20] | Potency [11] | Potency [12] | Potency [13] | Potency [14] | Potency [15] | Potency [16] | Potency [19] | Potency [18]

CCCCCCC(O)CCCCCCCCCCC(=O)O (centres undefined)
inactive: Potency [1] | Potency [2] | Potency [3] | max response [4] -19.9% and -13.9% | Potency [5] | Potency [6] | Potency [7] | Potency [8] | Potency [9] | Potency [10] | Potency [11] | Potency [12] | Potency [13] | Potency [14] | Potency [15] | Potency [16] | Potency [17] | Potency [19] | Potency [18]

CC1COC(=O)O1 (centres undefined)
inactive and 43.6 µM (active): Potency [9] | Potency [11] | Potency [12] | Potency [18]
inactive and 38.9 µM (active): Potency [6]
inactive: Potency [1] | Potency [2] | Potency [3] | max response [4] 9.29% and -24.4% | Potency [5] | Potency [7] | Potency [10] | Potency [20] | Potency [13] | Potency [14] | Potency [15] | Potency [16] | Potency [17] | Potency [19]

CC[C@]1(O)C[C@@H]2CN(CCc3c([nH]c4ccccc34)[C@@](C(=O)OC)(c3cc4c(cc3OC)N(C)[C@H]3[C@@](O)(C(=O)OC)[C@H](OC(C)=O)[C@]5(CC)C=CCN6CC[C@]43[C@@H]65)C2)C1
inactive: Potency [1] | Potency [2] | Potency [3] | Potency [5] | Potency [6] | Potency [7] | Potency [9] | Potency [10] | Potency [20] | Potency [11] | Potency [12] | Potency [13] | Potency [16] | Potency [17] | Potency [19] | Potency [18]
active: Potency [4] 15.1 nM and 5.4 nM | Potency [15] 0.0043 µM

O=C(O)c1cccc(C(=O)O)c1
inactive: Potency [1] | Potency [2] | Potency [3] | max response [4] 5.05% and -3.16% | Potency [5] | Potency [6] | Potency [7] | Potency [8] | Potency [9] | Potency [10] | Potency [11] | Potency [12] | Potency [13] | Potency [14] | Potency [15] | Potency [16] | Potency [17] | Potency [19] | Potency [18]

O
inactive: Potency [1] | Potency [2] | Potency [3] | max response [4] 0.569% and 9.85% | Potency [5] | Potency [6] | Potency [7] | Potency [9] | Potency [10] | Potency [20] | Potency [11] | Potency [12] | Potency [13] | Potency [14] | Potency [15] | Potency [16] | Potency [17] | Potency [19] | Potency [18]
